# Results published in PubChem BioAssay AID720706 (Broad Institute, 2013).
# Hit rate of the full screen: of about 350,000 compounds, about 5,500 (1.6%) were called active.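 The calls were made as follows: active = significant combined selectivity score with lowered wild-type GFP, culture density cut under 30%, mutant RFP and density less affected; inactive = any of these conditions unmet.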 For the sample, actives were picked, then their nearest neighbours and some compounds at random.
# Assay: reduced GFP signal of wild-type E. coli, primary screen, bacterial rRNA inhibitor project, GFP/RFP fluorescence, OD600, single point (AID 720706)
# Conditions: E. coli WT GFP vs humanized-ribosome RFP mutants, 24 h; GFP signal change (wild-type ribosome): stronger effect = lower value, DMSO median 0, no signal -100; OD600 change: measured here: OD600 growth, DMSO median 0, no signal -100; RFP signal change: measured here: RFP humanized mutant strains, DMSO median 0, no signal -100, concentration not given here
Structure (SMILES),GFP signal change (wild-type ribosome),OD600 change [%],RFP signal change [%]
CC(C)CNS(=O)(=O)c1ccc(CCC(=O)NCc2ccc(Cl)cc2)cc1,10.8% (inactive),11.2,-2.51
CCOc1ccc(-c2nc(N)ncc2-c2ccccc2OC)c(O)c1,-28.9% (active),-3.55,-5.66
C[C@H](CO)N1C[C@H](C)[C@H](CN(C)S(C)(=O)=O)Oc2ncc(C3=CCCC3)cc2C1=O,4.58% (inactive),6.67,-1.55
C[C@H](CO)N1C[C@H](C)[C@@H](CN(C)C(=O)C2CC2)Oc2cc(C#CC(C)(C)O)ccc2S1(=O)=O,1.02% (inactive),10.5,-2.74
CC(/C=N/NC(=O)c1cc(-c2ccc3ccccc3c2)n[nH]1)=C\c1ccco1,-18.4% (active),-4.31,6.39
O=S1(=O)CCOC[C@H](Cc2ccccc2)N1Cc1ccccc1Br,-13.5% (inactive),-12.2,-2.23
CCC(C)N(C)C1CCN(C(=S)Nc2ccc(OC)cc2)CC1 (stereo not given),6.68% (inactive),-2.86,-3.62
C=C1CCC(N(O)c2cc(C)on2)C(=C)CCC2C1CC2(C)C (stereo not given),-20.5% (active),-3.66,1.7
C[C@@H]1CN([C@@H](C)CO)S(=O)(=O)c2ccc(C#C[C@@H](C)O)cc2O[C@@H]1CN(C)C(=O)Cc1ccccn1,3.39% (inactive),0.98,-0.13
COc1ccccc1CN1[C@H](CO)[C@H](c2ccccc2)C12CN(C(=O)c1ccccn1)C2,-7.66% (inactive),-1.5,11
O=C1CN(Cc2ccccc2)C[C@H]2[C@H](c3ccc(-c4ccccc4)cc3)[C@@H](CO)N12,4.87% (inactive),-18,11.1
Cc1c(/C=N\NC(=O)c2cc3ccccc3o2)c2ccccc2n1C,-23.4% (active),-4.47,6.38
O=C(NC1CCN(C(=S)Nc2ccc(Cl)cc2)CC1)C1CCCCC1,6.47% (inactive),11.2,0.251
Cn1nc(-c2ccc(Cl)cc2)c2cc(C(=O)NCc3ccco3)sc21,-29.9% (inactive),-25.9,-16.6
COc1ccc(-c2ccc([C@@H]3[C@@H](CO)N4C(=O)CN(Cc5ccccc5)C[C@@H]34)cc2)cc1,0.0065% (inactive),-2.91,0.737
O=C(C[C@@H]1CC[C@H]2[C@@H](COC[C@@H](O)CN2C(=O)c2ccc3c(c2)OCO3)O1)NC1Cc2ccccc2C1,1.47% (inactive),-6.88,-0.618
COc1ccc(CNC(=O)/C(C#N)=C/c2cccc(OC)c2OC)cc1,-12.3% (inactive),-6.5,1.12
CC(=O)Nc1cccc2c1O[C@@H](CN(C)C(C)=O)[C@@H](C)CN(C)C2=O,-0.3% (inactive),2.46,-0.39
Cc1cc(NC(=O)c2cc3ccccc3o2)no1,-2.45% (inactive),5.97,7.13
O=C(C[C@H]1C[C@H]2c3cc(NC(=O)C4CCOCC4)ccc3O[C@H]2[C@@H](CO)O1)NCCN1CCCCC1,5.5% (inactive),7.29,1.6
Cc1ccccc1-c1ccc2c(c1)O[C@@H](CN(C)C(=O)Nc1ccc(F)cc1)[C@H](C)CN([C@@H](C)CO)S2(=O)=O,-3.25% (inactive),-11.6,-1.01
COc1cccc(Cn2cc(/C=N/NC(=O)c3cc(O)cc(O)c3)c3ccccc32)c1,-27.3% (active),-17.9,2.51
COc1ccccc1NC(=S)N1CCN(C(c2ccccc2)c2ccccc2)CC1,5.66% (inactive),0.74,-6.29
CCCNC(=O)N1[C@H](CO)[C@@H]2c3ccccc3N(C(=O)C3CC3)C[C@@H]21,6.32% (inactive),5.65,0.0995
COc1ccc(-c2cc3nc(NCCOc4ccccc4)ccn3n2)cc1,-7.79% (inactive),-16.3,16.5
Oc1ccc(/C=N/N(Cc2ccccc2)c2ccccc2)cc1,-13.9% (inactive),-1.62,0.2
C[C@@H]1CN([C@H](C)CO)C(=O)c2cc(C#CCN(C)C)cnc2O[C@H]1CN(C)C(=O)NC1CCCC1,3.54% (inactive),11.4,-1.39
COc1ccccc1NC(=O)N1C[C@@H]2[C@H](c3ccccc31)[C@H](CO)N2CC1CCOCC1,0.276% (inactive),-6.98,0.913
C[C@@H]1CN([C@H](C)CO)C(=O)Cc2cc(N(C)C)ccc2O[C@H]1CN(C)C(=O)NC1CCCCC1,-0.659% (inactive),5.18,-1.29
COc1ccc2c3c([nH]c2c1)[C@@H](CO)N(C(=O)C1CC1)CC31CCN(C(=O)c2ccncc2)CC1,4.87% (inactive),6.99,-3.09
